{
  "source": "the supplement of paper PMC12067093",
  "about": "“Discovery and optimisation of a covalent ligand for TRIM25 and its application to targeted protein ubiquitination” (Chemical Science, 2025)",
  "compound": "CC1Cc2ccccc2N1C(=O)C1CCCN(C1)C(=O)CCl (mixture of isomers) [TRIM25 ligand 11 (diastereomer mixture)]",
  "test": "probe-labelled cysteine peptide fold change vs DMSO (competition) (log2 fold change); higher = less target engagement (more negative = stronger competition)",
  "settings": "THP-1, incubation time: 4 h",
  "note": "Targets with the largest changes are over-represented here; the source holds about 21,000 in all.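 Also: competitive chemoproteomic profiling in live THP-1 cells with an iodoacetamide desthiobiotin (IA-DTB) probe, comparing probe-labelled peptide intensities in compound-treated cells against DMSO-treated controls.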",
  "data": [
    {"target": "DCAF10_Q5QP82_213_TLSEAHEDCVNNIR (UniProt Q5QP82)", "values": [
      {"measurement": "probe-labelled cysteine peptide fold change", "setting": "10 µM", "value": 0.0726},
      {"measurement": "probe-labelled cysteine peptide fold change", "setting": "50 µM", "value": -0.0884}
    ]},
    {"target": "CRYBG1_Q9Y4K1_581+609_EVQLPTCHSNEPEVVSVASCAPPQEEVLGNEHSHCTAELAAK (UniProt Q9Y4K1)", "values": [
      {"measurement": "probe-labelled cysteine peptide fold change", "setting": "10 µM", "value": 0.00451},
      {"measurement": "probe-labelled cysteine peptide fold change", "setting": "50 µM", "value": -0.813}
    ]},
    {"target": "CRYBG1_Q9Y4K1_594+609_EVQLPTCHSNEPEVVSVASCAPPQEEVLGNEHSHCTAELAAK (UniProt Q9Y4K1)", "values": [
      {"measurement": "probe-labelled cysteine peptide fold change", "setting": "10 µM", "value": -0.0918},
      {"measurement": "probe-labelled cysteine peptide fold change", "setting": "50 µM", "value": -0.248}
    ]},
    {"target": "DCP1A_Q9NPI6_39_QHDPYITSIADLTGQVALYTFCPK (UniProt Q9NPI6)", "sequence (Q9NPI6 whole entry)": "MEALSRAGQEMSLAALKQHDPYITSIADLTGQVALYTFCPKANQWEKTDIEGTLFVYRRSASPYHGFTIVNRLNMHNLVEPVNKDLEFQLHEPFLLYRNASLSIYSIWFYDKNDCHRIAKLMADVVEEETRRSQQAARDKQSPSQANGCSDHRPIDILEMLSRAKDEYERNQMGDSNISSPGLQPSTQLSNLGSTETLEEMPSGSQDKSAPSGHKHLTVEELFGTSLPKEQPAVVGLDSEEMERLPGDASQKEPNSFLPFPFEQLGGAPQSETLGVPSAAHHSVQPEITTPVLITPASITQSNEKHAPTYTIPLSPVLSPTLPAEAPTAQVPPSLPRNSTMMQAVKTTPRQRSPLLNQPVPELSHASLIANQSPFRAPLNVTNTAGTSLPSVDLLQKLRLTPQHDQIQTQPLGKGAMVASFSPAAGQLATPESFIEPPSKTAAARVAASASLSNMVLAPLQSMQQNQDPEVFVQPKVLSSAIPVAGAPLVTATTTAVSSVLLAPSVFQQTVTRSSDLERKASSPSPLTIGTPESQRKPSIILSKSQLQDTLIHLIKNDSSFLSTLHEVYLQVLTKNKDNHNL", "values": [
      {"measurement": "probe-labelled cysteine peptide fold change", "setting": "10 µM", "value": 0.179},
      {"measurement": "probe-labelled cysteine peptide fold change", "setting": "50 µM", "value": 0.205}
    ]},
    {"target": "CUL4B_Q13620_248_YNLEELYQAVENLCSYK (UniProt Q13620)", "values": [
      {"measurement": "probe-labelled cysteine peptide fold change", "setting": "10 µM", "value": 0.033},
      {"measurement": "probe-labelled cysteine peptide fold change", "setting": "50 µM", "value": 0.163}
    ]},
    {"target": "DDX42_Q86XP3_382_ALQEGAEIVVCTPGR (UniProt Q86XP3)", "values": [
      {"measurement": "probe-labelled cysteine peptide fold change", "setting": "10 µM", "value": 0.0737},
      {"measurement": "probe-labelled cysteine peptide fold change", "setting": "50 µM", "value": 0.0996}
    ]},
    {"target": "DIAPH2_O60879_484_LDIDLTHLIDSCVNK (UniProt O60879)", "values": [
      {"measurement": "probe-labelled cysteine peptide fold change", "setting": "10 µM", "value": 0.0266},
      {"measurement": "probe-labelled cysteine peptide fold change", "setting": "50 µM", "value": 0.095}
    ]},
    {"target": "DUSP23_Q9BVJ7_95_GEAVGVHCALGFGR (UniProt Q9BVJ7)", "values": [
      {"measurement": "probe-labelled cysteine peptide fold change", "setting": "10 µM", "value": -0.00709},
      {"measurement": "probe-labelled cysteine peptide fold change", "setting": "50 µM", "value": 0.14}
    ]},
    {"target": "CYTH1_Q15438_323_EVEDSKKPNCFELYIPDNK (UniProt Q15438)", "sequence (Q15438 whole entry, looked up)": "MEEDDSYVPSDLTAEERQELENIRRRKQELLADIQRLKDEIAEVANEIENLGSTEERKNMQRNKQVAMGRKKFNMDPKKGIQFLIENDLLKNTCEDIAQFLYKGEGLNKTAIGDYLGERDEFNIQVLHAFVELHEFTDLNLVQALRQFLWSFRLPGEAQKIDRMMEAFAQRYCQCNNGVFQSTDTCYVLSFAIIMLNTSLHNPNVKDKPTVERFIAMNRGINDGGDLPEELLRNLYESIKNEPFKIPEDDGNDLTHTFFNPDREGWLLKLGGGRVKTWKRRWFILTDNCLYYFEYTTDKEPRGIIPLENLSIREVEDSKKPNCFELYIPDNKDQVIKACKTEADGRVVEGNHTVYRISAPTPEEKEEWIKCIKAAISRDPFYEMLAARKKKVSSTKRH", "values": [
      {"measurement": "probe-labelled cysteine peptide fold change", "setting": "10 µM", "value": -0.213},
      {"measurement": "probe-labelled cysteine peptide fold change", "setting": "50 µM", "value": -0.14}
    ]},
    {"target": "DAXX_Q9UER7_106_AHSLFLASAEFCNILSR (UniProt Q9UER7)", "values": [
      {"measurement": "probe-labelled cysteine peptide fold change", "setting": "10 µM", "value": 0.442},
      {"measurement": "probe-labelled cysteine peptide fold change", "setting": "50 µM", "value": 1.38}
    ]},
    {"target": "DDX42_Q86XP3_333_ELEPGDGPIAVIVCPTR (UniProt Q86XP3)", "values": [
      {"measurement": "probe-labelled cysteine peptide fold change", "setting": "10 µM", "value": 0.0933},
      {"measurement": "probe-labelled cysteine peptide fold change", "setting": "50 µM", "value": 0.0408}
    ]},
    {"target": "DIDO1_Q9BTC0_1449_MCADVR (UniProt Q9BTC0)", "values": [
      {"measurement": "probe-labelled cysteine peptide fold change", "setting": "10 µM", "value": -0.0543},
      {"measurement": "probe-labelled cysteine peptide fold change", "setting": "50 µM", "value": -0.242}
    ]},
    {"target": "DDX28_Q9NUL7_453_DILLCTDIASR (UniProt Q9NUL7)", "values": [
      {"measurement": "probe-labelled cysteine peptide fold change", "setting": "10 µM", "value": 0.0908},
      {"measurement": "probe-labelled cysteine peptide fold change", "setting": "50 µM", "value": 0.0393}
    ]},
    {"target": "DDX28_Q9NUL7_360_LHCIMPHVK (UniProt Q9NUL7)", "values": [
      {"measurement": "probe-labelled cysteine peptide fold change", "setting": "10 µM", "value": -0.061},
      {"measurement": "probe-labelled cysteine peptide fold change", "setting": "50 µM", "value": 0.0889}
    ]},
    {"target": "DOK3_Q7L591_323_LPELTRPQPCPLPR (UniProt Q7L591)", "sequence (Q7L591 whole entry, looked up)": "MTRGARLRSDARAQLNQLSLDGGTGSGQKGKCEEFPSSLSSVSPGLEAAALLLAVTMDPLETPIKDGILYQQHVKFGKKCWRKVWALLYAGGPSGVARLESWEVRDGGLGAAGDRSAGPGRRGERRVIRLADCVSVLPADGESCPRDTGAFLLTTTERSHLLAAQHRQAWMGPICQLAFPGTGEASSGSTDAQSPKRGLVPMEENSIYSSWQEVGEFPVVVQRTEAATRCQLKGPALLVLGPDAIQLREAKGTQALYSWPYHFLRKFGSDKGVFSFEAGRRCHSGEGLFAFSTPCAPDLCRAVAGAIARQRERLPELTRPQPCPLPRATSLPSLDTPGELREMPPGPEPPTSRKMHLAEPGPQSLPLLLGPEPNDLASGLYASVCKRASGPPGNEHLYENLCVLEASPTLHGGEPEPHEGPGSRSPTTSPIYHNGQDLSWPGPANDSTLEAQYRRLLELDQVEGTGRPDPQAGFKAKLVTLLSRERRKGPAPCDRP", "values": [
      {"measurement": "probe-labelled cysteine peptide fold change", "setting": "10 µM", "value": 0.463},
      {"measurement": "probe-labelled cysteine peptide fold change", "setting": "50 µM", "value": -0.185}
    ]},
    {"target": "DHX37_Q8IY37_486_MLPAGGILVFLTGQAEVHALCR (UniProt Q8IY37)", "sequence (Q8IY37 whole entry, looked up)": "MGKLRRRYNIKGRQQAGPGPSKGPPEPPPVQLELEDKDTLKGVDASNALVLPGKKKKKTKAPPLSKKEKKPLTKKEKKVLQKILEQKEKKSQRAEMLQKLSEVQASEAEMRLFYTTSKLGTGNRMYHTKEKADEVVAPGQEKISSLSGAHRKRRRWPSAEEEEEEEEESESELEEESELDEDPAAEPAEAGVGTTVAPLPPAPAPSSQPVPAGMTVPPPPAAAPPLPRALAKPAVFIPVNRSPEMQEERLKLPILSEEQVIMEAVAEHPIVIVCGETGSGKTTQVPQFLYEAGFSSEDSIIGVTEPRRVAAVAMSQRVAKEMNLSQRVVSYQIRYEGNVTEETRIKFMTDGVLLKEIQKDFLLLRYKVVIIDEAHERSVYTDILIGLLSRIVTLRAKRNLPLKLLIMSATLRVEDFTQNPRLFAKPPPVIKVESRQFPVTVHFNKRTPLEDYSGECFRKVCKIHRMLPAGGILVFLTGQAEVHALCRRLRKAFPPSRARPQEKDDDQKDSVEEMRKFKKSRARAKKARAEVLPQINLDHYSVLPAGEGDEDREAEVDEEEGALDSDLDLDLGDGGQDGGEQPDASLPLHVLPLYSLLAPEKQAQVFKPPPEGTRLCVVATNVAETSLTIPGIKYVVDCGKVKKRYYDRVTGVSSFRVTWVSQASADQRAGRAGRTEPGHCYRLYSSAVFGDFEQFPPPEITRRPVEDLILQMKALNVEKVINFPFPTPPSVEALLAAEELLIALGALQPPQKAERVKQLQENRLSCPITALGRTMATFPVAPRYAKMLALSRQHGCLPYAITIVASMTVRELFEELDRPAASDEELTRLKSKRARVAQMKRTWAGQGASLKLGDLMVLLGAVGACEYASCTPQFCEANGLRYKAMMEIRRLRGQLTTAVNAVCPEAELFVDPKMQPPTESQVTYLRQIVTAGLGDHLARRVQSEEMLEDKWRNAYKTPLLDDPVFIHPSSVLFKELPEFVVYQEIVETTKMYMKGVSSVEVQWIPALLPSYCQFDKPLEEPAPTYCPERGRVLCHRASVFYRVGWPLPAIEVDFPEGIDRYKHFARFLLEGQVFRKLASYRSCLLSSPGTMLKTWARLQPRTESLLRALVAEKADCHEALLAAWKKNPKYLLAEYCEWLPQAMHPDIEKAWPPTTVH", "values": [
      {"measurement": "probe-labelled cysteine peptide fold change", "setting": "10 µM", "value": 0.281},
      {"measurement": "probe-labelled cysteine peptide fold change", "setting": "50 µM", "value": 0.563}
    ]},
    {"target": "DMRT1_Q9Y5R6_105_CNLIAER (UniProt Q9Y5R6)", "sequence (Q9Y5R6 whole entry)": "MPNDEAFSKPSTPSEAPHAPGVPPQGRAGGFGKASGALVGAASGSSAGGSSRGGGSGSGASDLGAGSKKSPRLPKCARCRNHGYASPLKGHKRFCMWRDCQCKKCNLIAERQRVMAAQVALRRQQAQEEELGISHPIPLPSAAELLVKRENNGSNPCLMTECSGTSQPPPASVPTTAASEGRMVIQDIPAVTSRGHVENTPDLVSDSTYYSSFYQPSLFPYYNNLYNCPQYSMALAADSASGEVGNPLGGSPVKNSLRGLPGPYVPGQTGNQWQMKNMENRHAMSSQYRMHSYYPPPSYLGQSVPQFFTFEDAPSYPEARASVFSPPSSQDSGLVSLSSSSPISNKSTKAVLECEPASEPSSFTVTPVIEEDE", "values": [
      {"measurement": "probe-labelled cysteine peptide fold change", "setting": "10 µM", "value": 1.19},
      {"measurement": "probe-labelled cysteine peptide fold change", "setting": "50 µM", "value": 0.0204}
    ]},
    {"target": "CRYZL1_O95825_177_VISTACSLEDK (UniProt O95825)", "sequence (O95825 whole entry, looked up)": "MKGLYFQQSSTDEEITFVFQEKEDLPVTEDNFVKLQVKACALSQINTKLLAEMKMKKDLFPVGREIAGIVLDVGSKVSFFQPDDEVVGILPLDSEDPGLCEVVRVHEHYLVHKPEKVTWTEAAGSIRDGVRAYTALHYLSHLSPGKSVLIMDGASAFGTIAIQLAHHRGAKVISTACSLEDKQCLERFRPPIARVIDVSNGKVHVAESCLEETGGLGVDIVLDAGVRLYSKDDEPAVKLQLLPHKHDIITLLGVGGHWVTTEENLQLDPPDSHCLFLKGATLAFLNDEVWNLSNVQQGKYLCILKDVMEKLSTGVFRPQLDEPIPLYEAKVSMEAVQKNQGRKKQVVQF", "values": [
      {"measurement": "probe-labelled cysteine peptide fold change", "setting": "10 µM", "value": 0.0726},
      {"measurement": "probe-labelled cysteine peptide fold change", "setting": "50 µM", "value": 0.107}
    ]},
    {"target": "CPT2_P23786_512_CSEAFVREPSR (UniProt P23786)", "values": [
      {"measurement": "probe-labelled cysteine peptide fold change", "setting": "10 µM", "value": -0.197},
      {"measurement": "probe-labelled cysteine peptide fold change", "setting": "50 µM", "value": -0.0581}
    ]},
    {"target": "DYNC1H1_Q14204_4438_QDLADVVQVCEGK (UniProt Q14204)", "values": [
      {"measurement": "probe-labelled cysteine peptide fold change", "setting": "10 µM", "value": 0.0826},
      {"measurement": "probe-labelled cysteine peptide fold change", "setting": "50 µM", "value": 0.0819}
    ]},
    {"target": "DNM1L_O00429_300_LLMHHIRDCLPELK (UniProt O00429)", "sequence (O00429 whole entry, looked up)": "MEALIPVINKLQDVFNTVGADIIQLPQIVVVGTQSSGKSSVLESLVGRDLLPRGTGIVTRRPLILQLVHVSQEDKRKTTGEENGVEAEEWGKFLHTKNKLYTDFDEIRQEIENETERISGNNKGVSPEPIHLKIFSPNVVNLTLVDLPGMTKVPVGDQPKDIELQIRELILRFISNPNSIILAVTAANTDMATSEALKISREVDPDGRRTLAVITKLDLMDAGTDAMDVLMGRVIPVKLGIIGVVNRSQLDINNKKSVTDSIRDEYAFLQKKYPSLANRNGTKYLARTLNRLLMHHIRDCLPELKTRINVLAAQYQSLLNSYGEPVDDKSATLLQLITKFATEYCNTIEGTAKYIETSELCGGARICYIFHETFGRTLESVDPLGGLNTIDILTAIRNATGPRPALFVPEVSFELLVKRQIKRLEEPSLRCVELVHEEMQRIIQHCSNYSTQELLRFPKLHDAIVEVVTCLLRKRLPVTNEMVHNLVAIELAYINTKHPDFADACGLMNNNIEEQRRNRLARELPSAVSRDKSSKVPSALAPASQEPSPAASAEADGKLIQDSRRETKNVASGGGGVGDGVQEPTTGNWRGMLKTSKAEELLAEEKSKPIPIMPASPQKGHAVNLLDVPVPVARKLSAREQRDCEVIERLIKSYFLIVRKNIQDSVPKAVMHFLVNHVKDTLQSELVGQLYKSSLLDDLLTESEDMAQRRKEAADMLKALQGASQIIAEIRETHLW", "values": [
      {"measurement": "probe-labelled cysteine peptide fold change", "setting": "10 µM", "value": -0.355},
      {"measurement": "probe-labelled cysteine peptide fold change", "setting": "50 µM", "value": -0.178}
    ]},
    {"target": "DARS2_Q6PI48_202_MREYLCNLHGFVDIETPTLFKR (UniProt Q6PI48)", "values": [
      {"measurement": "probe-labelled cysteine peptide fold change", "setting": "10 µM", "value": -0.272},
      {"measurement": "probe-labelled cysteine peptide fold change", "setting": "50 µM", "value": -0.129}
    ]},
    {"target": "DNAJB14_Q8TBM8_77_KPSGSGDQSKPNCTK (UniProt Q8TBM8)", "values": [
      {"measurement": "probe-labelled cysteine peptide fold change", "setting": "10 µM", "value": -0.262},
      {"measurement": "probe-labelled cysteine peptide fold change", "setting": "50 µM", "value": -0.569}
    ]},
    {"target": "DMXL2_Q8TDJ6_62_HGNIQVSCVECSNQQGR (UniProt Q8TDJ6)", "values": [
      {"measurement": "probe-labelled cysteine peptide fold change", "setting": "10 µM", "value": -0.159},
      {"measurement": "probe-labelled cysteine peptide fold change", "setting": "50 µM", "value": -0.593}
    ]},
    {"target": "DHCR24_Q15392_393_CLQQALHTFQNDIHVYPIWLCPFILPSQPGLVHPK (UniProt Q15392)", "sequence (Q15392 whole entry, looked up)": "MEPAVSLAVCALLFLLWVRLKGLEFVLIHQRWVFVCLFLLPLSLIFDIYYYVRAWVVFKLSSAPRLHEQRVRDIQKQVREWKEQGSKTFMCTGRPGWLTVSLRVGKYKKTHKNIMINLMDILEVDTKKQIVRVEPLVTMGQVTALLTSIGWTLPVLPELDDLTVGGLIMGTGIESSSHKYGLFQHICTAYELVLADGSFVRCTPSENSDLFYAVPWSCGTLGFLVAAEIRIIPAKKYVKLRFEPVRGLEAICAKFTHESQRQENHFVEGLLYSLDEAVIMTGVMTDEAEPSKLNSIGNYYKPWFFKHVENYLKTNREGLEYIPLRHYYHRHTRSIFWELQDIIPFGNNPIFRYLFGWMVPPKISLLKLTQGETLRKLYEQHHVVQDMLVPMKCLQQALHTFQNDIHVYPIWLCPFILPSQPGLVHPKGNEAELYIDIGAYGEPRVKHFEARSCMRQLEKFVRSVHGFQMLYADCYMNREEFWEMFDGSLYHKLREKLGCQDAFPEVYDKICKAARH", "values": [
      {"measurement": "probe-labelled cysteine peptide fold change", "setting": "10 µM", "value": 0.14},
      {"measurement": "probe-labelled cysteine peptide fold change", "setting": "50 µM", "value": -0.425}
    ]},
    {"target": "DDX42_Q86XP3_339+346_ELCQQIHAECK (UniProt Q86XP3)", "values": [
      {"measurement": "probe-labelled cysteine peptide fold change", "setting": "10 µM", "value": -0.0625},
      {"measurement": "probe-labelled cysteine peptide fold change", "setting": "50 µM", "value": -0.045}
    ]},
    {"target": "DECR2_Q9NUI1_53_HGCHTVIASR (UniProt Q9NUI1)", "sequence (Q9NUI1 whole entry, looked up)": "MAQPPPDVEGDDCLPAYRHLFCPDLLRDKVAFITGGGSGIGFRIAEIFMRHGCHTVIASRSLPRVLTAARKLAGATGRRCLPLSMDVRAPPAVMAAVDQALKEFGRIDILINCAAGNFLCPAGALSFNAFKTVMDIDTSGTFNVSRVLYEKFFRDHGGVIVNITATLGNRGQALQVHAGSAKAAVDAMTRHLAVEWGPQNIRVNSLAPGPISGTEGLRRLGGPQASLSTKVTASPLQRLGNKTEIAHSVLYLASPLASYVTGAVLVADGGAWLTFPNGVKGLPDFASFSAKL", "values": [
      {"measurement": "probe-labelled cysteine peptide fold change", "setting": "10 µM", "value": 0.317},
      {"measurement": "probe-labelled cysteine peptide fold change", "setting": "50 µM", "value": 0.574}
    ]}
  ]
}
